The full list was thinned out, with hits kept by preference.
IDE exosite inh = exo-site inhibitors of human IDE, primary screen, biochemical, fluorescence anisotropy, probe displacement | z-score at 20 µM | 17,000 compounds, 6.3% hits | purified IDE, FL-6b probe fluorescence polarization; hits give low values | Insulin-degrading enzyme (Homo sapiens), P14735;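 active means z-score of -3 or lower, meaning strong loss of probe binding signal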;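 further: His-tagged human IDE residues 42-1019 made in E. coli with 30 nM FL-6b probe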
Target sequence (P14735 42-1019 limits assumed): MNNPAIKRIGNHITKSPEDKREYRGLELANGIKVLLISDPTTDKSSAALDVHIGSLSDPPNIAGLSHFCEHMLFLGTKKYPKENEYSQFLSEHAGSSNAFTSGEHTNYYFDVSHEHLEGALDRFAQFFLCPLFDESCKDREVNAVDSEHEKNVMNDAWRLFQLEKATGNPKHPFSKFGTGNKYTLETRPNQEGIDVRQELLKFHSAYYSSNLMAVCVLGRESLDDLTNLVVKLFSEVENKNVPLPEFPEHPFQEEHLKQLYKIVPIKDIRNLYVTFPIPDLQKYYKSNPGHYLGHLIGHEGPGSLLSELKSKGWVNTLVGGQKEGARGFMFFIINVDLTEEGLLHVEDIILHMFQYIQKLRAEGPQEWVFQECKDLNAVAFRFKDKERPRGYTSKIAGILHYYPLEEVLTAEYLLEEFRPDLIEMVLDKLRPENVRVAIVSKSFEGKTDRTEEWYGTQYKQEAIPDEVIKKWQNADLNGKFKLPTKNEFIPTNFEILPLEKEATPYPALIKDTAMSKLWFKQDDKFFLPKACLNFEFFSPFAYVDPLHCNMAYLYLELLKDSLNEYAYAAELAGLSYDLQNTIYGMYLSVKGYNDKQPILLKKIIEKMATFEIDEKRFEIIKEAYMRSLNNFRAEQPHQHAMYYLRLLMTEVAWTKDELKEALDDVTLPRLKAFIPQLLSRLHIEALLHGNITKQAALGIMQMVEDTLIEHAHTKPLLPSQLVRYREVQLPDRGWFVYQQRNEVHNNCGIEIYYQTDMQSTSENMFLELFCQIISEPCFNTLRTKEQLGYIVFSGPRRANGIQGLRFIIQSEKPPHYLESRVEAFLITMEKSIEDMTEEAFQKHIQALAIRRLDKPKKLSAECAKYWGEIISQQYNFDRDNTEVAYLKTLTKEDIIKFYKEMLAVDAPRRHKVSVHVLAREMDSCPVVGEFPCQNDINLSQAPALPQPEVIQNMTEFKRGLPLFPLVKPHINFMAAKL
A number is an active result; – = inactive.

SMILES | IDE exosite inh
O=C(NC1CCCC1)N1CC(=O)N2[C@H](CO)[C@@H](c3ccc(-c4ccncc4)cc3)[C@H]2C1 | –
O=C(Nc1ccccc1F)N1CC(=O)N2[C@H](C1)[C@H](c1ccc(C#CC3CCCC3)cc1)[C@@H]2CO | –
CCCNC(=O)N1CC2(CCN(S(=O)(=O)CC)CC2)c2c([nH]c3cc(OC)ccc23)[C@@H]1CO | –
COCC(=O)N1CCCCN2[C@H](CO)[C@H](c3ccc(C#Cc4ccccc4)cc3)[C@@H]2C1 | -8.38
CN(C[C@@H]1[C@H](c2ccccc2)[C@@H](CO)N1C(=O)C1CC1)C(=O)c1ccccn1 | –
N#C[C@@H]1[C@@H](c2ccc(C#Cc3cccnc3)cc2)[C@@H](CO)N1C(=O)NC1CCCCC1 | –
COCC(=O)N1CCCCN2[C@H](C1)[C@H](c1ccc(C#Cc3ccccc3)cc1)[C@@H]2CO | -9.96
CCC(=O)N1[C@H](C#N)[C@H](c2ccccc2-c2ccccc2)[C@H]1CO | –
COc1ccc([C@@H]2C/C=C\C[C@@H](c3ccc4c(c3)OCO4)NC(=O)[C@H](c3ccccc3)CC(=O)N2)c(OC)c1 | –
O=C(c1cccc(F)c1)N1CC(=O)N2[C@@H](CO)[C@@H](c3ccc(C#Cc4ccc(F)cc4)cc3)[C@@H]2C1 | –
CCS(=O)(=O)Nc1ccc2c(c1)C(=O)N(C)[C@@H]1CC[C@@H](CC(=O)NCCCN3CCOCC3)O[C@H]1CO2 | –
COc1ccc2c3c(n(C)c2c1)[C@H](CO)N(C(C)=O)CC31CCN(C(=O)c2cnccn2)CC1 | –
COc1ccccc1C#Cc1ccc([C@H]2[C@@H](C#N)N(C(=O)C3CC3)[C@@H]2CO)cc1 | -5.3
C/C=C/c1ccc([C@H]2[C@@H](CO)N3CCCCN(C(=O)Nc4cc(F)ccc4F)C[C@H]23)cc1 | –
O=C(Nc1ccccc1)N1CCCCN2[C@H](CO)[C@@H](c3ccc(C#Cc4cccnc4)cc3)[C@H]2C1 | –
COc1ccc(C#Cc2ccc([C@@H]3[C@@H](CO)N4C(=O)CN(C(=O)C5CCOCC5)C[C@@H]34)cc2)cc1 | –
CO[C@H]1CC[C@@H]2CCOc3c(C#N)cccc3C(=O)N(C)C[C@H](OC)[C@@H](C)C(=O)N(C)C[C@@H]1O2 | –
O=C(C[C@@H]1C[C@@H]2c3cc(NS(=O)(=O)c4ccccc4)ccc3O[C@@H]2[C@H](CO)O1)N1CCOCC1 | –
CCC(=O)N1CC(=O)N2[C@@H](CO)[C@@H](c3ccc(C#CC(C)C)cc3)[C@@H]2C1 | –
OC[C@H]1[C@H](c2ccc(-c3cccnc3)cc2)[C@@H]2CN(CC3CC3)CCCCN12 | –
COc1ccc(-c2ccc([C@@H]3[C@@H](C#N)N(C(=O)C4CCC4)[C@H]3CO)cc2)cc1 | –
CN(C)CC#Cc1ccc([C@H]2[C@H](CO)N3CCCCN(C(=O)CN(C)C)C[C@@H]23)cc1 | –
COc1cccc(-c2ccc([C@@H]3[C@@H](CO)N4CCCCN(C(=O)c5ccc(F)cc5)C[C@@H]34)cc2)c1 | –
C/C=C/c1ccccc1[C@H]1[C@@H](C#N)N(S(=O)(=O)c2cccc(F)c2)[C@H]1CO | –
O=C(c1ccccc1F)N1CC(=O)N2[C@@H](CO)[C@@H](c3ccc(-c4cccnc4)cc3)[C@@H]2C1 | –
SMILES | IDE exosite inh
CCC(=O)N1CC(=O)N2[C@H](CO)[C@@H](c3ccc(-c4cccnc4)cc3)[C@@H]2C1 | –
CO[C@@H](C(=O)N(C)C[C@@H]1OCc2ccccc2-c2ccccc2C(=O)N([C@@H](C)CO)C[C@H]1C)c1ccccc1 | –
N#C[C@H]1[C@H](c2ccc(C#Cc3ccc(F)cc3)cc2)[C@H](CO)N1C(=O)C1CC1 | –
O=C(Nc1ccccc1F)N1CC(=O)N2[C@H](C1)[C@@H](c1ccc(-c3cccnc3)cc1)[C@@H]2CO | –
C[C@@H]1CN([C@H](C)CO)C(=O)CCCn2nncc2CO[C@@H]1CN(C)Cc1cccc(C(F)(F)F)c1 | –
CCC(=O)N1CCCCN2[C@H](C1)[C@H](c1ccc(C#Cc3ccccc3)cc1)[C@@H]2CO | -4.6
COCC(=O)N1CC(=O)N2[C@@H](CO)[C@@H](c3ccc(C#CCc4ccccc4)cc3)[C@@H]2C1 | -4.7
O=C(C1CC1)N1CC(=O)N2[C@H](CO)[C@H](c3ccc(C#Cc4cccc(F)c4)cc3)[C@@H]2C1 | -4.2
O=C(c1cc2c(c(-c3cccc(Br)c3)n1)[C@@H](CCO)NC2)N1CCCCC1 | –
O=C(c1ccccn1)N1CC(=O)N2[C@@H](CO)[C@@H](c3ccc(C#CC4CCCC4)cc3)[C@@H]2C1 | –
O=C(Nc1ccccc1F)N1CCCCN2[C@H](C1)[C@H](c1ccc(C#Cc3cccnc3)cc1)[C@@H]2CO | –
Cc1cccc(-c2ccc([C@H]3[C@H](CO)N4CCCCN(Cc5ccncc5)C[C@@H]34)cc2)c1 | -3.7
CN(C)CC(=O)N1[C@H](C#N)[C@@H](c2ccc(-c3cccc(C(=O)N(C)C)c3)cc2)[C@@H]1CO | –
C[C@@H](O)C#Cc1ccc([C@H]2[C@H](CO)N3CCCCN(CC4CCOCC4)C[C@@H]23)cc1 | –
C/C=C/c1ccc([C@H]2[C@@H](CO)N(C(C)=O)[C@@H]2CN(CCC)C(=O)C2CC2)cc1 | –
COc1ccc(-c2ccc([C@H]3[C@H](CO)N[C@@H]3C#N)cc2)cc1 | –
O=S(=O)(c1ccc(F)cc1)N1CCCCN2[C@H](CO)[C@@H](c3ccc(-c4ccccc4)cc3)[C@H]2C1 | –
COc1cccc(S(=O)(=O)N2CCCCN3[C@H](C2)[C@@H](c2ccc(-c4ccccc4)cc2)[C@@H]3CO)c1 | –
CCCC#Cc1ccc([C@@H]2[C@H](CO)N3CCCCN(S(C)(=O)=O)C[C@@H]23)cc1 | –
O=C(C[C@H]1C=C[C@H](NC(=O)Nc2cccc(F)c2)[C@H](CO)O1)NCC1CCCCC1 | –
O=C(c1cnccn1)N1CC(=O)N2[C@H](CO)[C@@H](c3ccc(/C=C/c4ccccc4)cc3)[C@H]2C1 | -6.5
CCS(=O)(=O)N1CC(=O)N2[C@H](CO)[C@@H](c3ccc(-c4ccccc4)cc3)[C@@H]2C1 | -5.41
O=C(C1CCCCC1)N1CC(=O)N2[C@@H](CO)[C@@H](c3ccc(-c4cccnc4)cc3)[C@@H]2C1 | –
N#C[C@H]1[C@@H](c2ccc(C#CCC3CCCC3)cc2)[C@H](CO)N1C(=O)c1ccccn1 | –
N#C[C@H]1[C@@H](c2ccccc2-c2ccc(F)cc2)[C@@H](CO)N1c1ncc(-c2ccccc2)s1 | –
SMILES | IDE exosite inh
O=C1N[C@@H](Cc2ccccc2)COCc2cn(nn2)CC[C@@H]1Cc1cccc(F)c1 | –
O=C(c1ccc2c(c1)OCO2)N1CC(=O)N2[C@H](CO)[C@H](c3ccc(C#Cc4ccccc4)cc3)[C@@H]2C1 | –
CC(C)(C)[S@@](=O)N1Cc2cc(C(=O)NCc3ccccc3F)nc(-c3cccc(-c4cncnc4)c3)c2[C@H]1CCO | -5.5
C[C@@H]1CCCCO[C@@H](CN(C)Cc2ccc(C(F)(F)F)cc2)[C@@H](C)CN([C@@H](C)CO)C(=O)c2cc(NC(=O)Nc3cccc4ccccc34)ccc2O1 | –
O=C(Nc1ccc(F)cc1)N1CC(=O)N2[C@H](CO)[C@H](c3ccc(-c4ccccc4)cc3)[C@H]2C1 | -5.5
O=C1N[C@@H](c2ccccc2)COCc2cnnn2CC[C@@H]1Cc1ccc(C(F)(F)F)cc1 | –
CO[C@H](CN(C)C(=O)C1CCOCC1)[C@H](C)CN([C@H](C)CO)S(=O)(=O)c1ccccc1 | –

Screens from PubChem.
